Compound activity (PubChem BioAssay)
Most compounds without a hit are left out; they make up all but 13% or so of the library.
FMDV inh – antivirals against foot and mouth disease virus; FMDV antiviral cell-based qHTS; Potency, µM (series often up to 57.9 µM), for the others: at the top dose activity change, negative = inhibition, actives largely listed as inhibitors; 1.2% of 410,000 active; AID 1159524; calls by dose curve; tested in HEK293T cells; further: read-out not given here; potency means the concentration at half of the fitted maximal effect; on the % scale 0 is the no-effect control and ±100 the full control effect; nearly all actives have a fitted effect of over 45% in size
Marburg entry inh – inhibitors of Marburg virus binding or cell entry. Marburg virus pseudotyped entry inhibition, cell reporter. Potency, µM (series often up to 37.8 µM), inactives show top-dose activity change, negative = inhibition, hits mostly inhibitors. 1.8% of 300,000 active; calls by dose curve; tested in HEK293 cells; further: potency means the concentration at half of the fitted maximal effect; on the % scale 0 is the no-effect control and ±100 the full control effect
HCV inh – blocks hepatitis C virus; Huh7.5.1 HCVcc-Cre infection, luciferase reporter, 44 h; Potency, µM (highest dose often 41.8 µM), for the others: at the highest dose activity change, negative = inhibition, actives largely listed as inhibitors; 3.4% of 340,000 active; active means well fitted inhibition curve with a large enough effect; inconclusive means small, poorly fitted or top-dose-only effect, or another doubt; inactive means no such curve, though single readings can be large or run the other way; further: potency means the concentration at half of the fitted maximal effect; on the % scale 0 is the no-effect control and ±100 the full control effect
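Luciferase read-out (15 sec integration) after a 15 min room-temperature substrate step quantifies HCVcc-Cre infection. Cells, 1,000 per well, had compound added 4 h post-plating, then virus at ~0.5 moi, and were cultured 44 h.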
Lassa entry inh – blocks Lassa virus binding to or entry into cells; AID 540256; Potency, µM (doses to about 37.9 µM), for inactives: at the highest dose activity change, negative = inhibition, most hits filed as inhibitors; 1.2% of 300,000 active; Lassa virus pseudotype entry inhibition, cell reporter; calls by dose curve; tested in HEK293 cells; further: potency means the concentration at half of the fitted maximal effect; on the % scale 0 is the no-effect control and ±100 the full control effect; nearly all actives have a fitted effect of over 50% in size
CHX counter – counter-screen for Shiga toxin inhibitors: cycloheximide protein synthesis inhibition; cell reporter, cycloheximide protein synthesis inhibition counterscreen; max response, %; 12% of 300,000 active; AID 2314; in the data active means max response mostly above about 13%, no sharp cut-off; inactive means mostly below about 14%; further: read at 38.3 µM for the half of the compounds with a filed dose; 0% is about no effect
Shiga inhibitor – blocks Shiga toxin action in Vero cells; Vero cells, Shiga toxin protein synthesis inhibition reporter; inhibition, % at 38.7 µM; 9.2% of 290,000 active; AID 2315; in the data active means inhibition mostly above about 28%, no sharp cut-off; inactive means mostly below about 43%; further: 0% is about no effect
* marks the source's active call; other numbers are inactive results; ? = inconclusive; / = not tested or not shown; + = active, no number; ! = a repeat was not active; [ ] = another dose, or the depositor's remark.

SMILES | FMDV inh | Marburg entry inh | HCV inh | Lassa entry inh | CHX counter | Shiga inhibitor
O=C(c1cn(-c2ccccc2)nc1-c1cccs1)N1CCN(c2ccccn2)CC1 | -3.0% | -10.1% | ? | -0.8% | 15.9* | 43.5*
CN(C)c1nc(-c2ccccc2)ncc1S(=O)(=O)c1ccccc1 | 2.7% | / | ? | / | 6.5 | 22.7
Cc1ccc(Nc2n[nH]c(C)c2[N+](=O)[O-])cc1 | 21.2% | -5.9% | 11.2% | 14.2% | 29.3* | 42.6*
CC(C)Cn1cc(NC(=O)NCc2ccccc2Cl)c2ccccc2c1=O | -19.5% | / | / | ? | / | /
CCCCC(=O)Nc1ccc(NC(=O)CCCC)nc1 | 4.2% | 2.1% | -3.5% | 16.8% | 12.8* | 63.3
CC(C)N(C(=O)[C@H]1C[C@H](CC(=O)NCCCN(C)C)C(=O)N2CCc3c([nH]c4cc(-c5ccco5)ccc34)[C@]12C)C(C)C | 0.0% | / | 8.91µM* | / | / | /
CSc1ccccc1NC(=O)c1cc2ncc(Br)cn2n1 | 8.4% | / | 0.2% | / | 18.5* | 93.7*
CCCOC1CCCN(C(=O)CCc2nnc(Cc3cccc(C)c3)o2)C1 (stereo unspecified) | 42.0% | ? | 4.1% | 7.0%[46.1 µM] | 47.3* | 94.8*
Cc1c(NC(=O)C(C)OC(=O)CC2CC3CCC2C3)c(=O)n(-c2ccccc2)n1C (stereo unspecified) | -18.6% | 2.5%[46.1 µM] | 4.6% | -17.4%[46.1 µM] | -1.4 | -10.0
N#CC1CC(c2ccccc2)=NN1c1ccccc1[N+](=O)[O-] (stereo unspecified) | 22.0% | ? | ? | ? | 48.4* | 113.3*
Cc1nc2cc3ccccc3cc2n1C | 39.8% | ? | ? | 9.6% | 19.1* | 48.4*
CC(NC(=O)/C=C/c1ccccc1)c1ccccc1 (stereo unspecified) | 8.1% | ? | 12.2% | ? | -2.1 | -6.5
CS(=O)(=O)Nc1nnc(C2CCCC2)s1 | 20.8% | ? | -4.0% | -4.9% | 0.4 | 13.3
Cc1cc(C(F)(F)F)nc(-n2cc(-c3ccccc3)nn2)n1 | 6.3% | 1.1%[46.1 µM] | 22.7% | ? | -1.7 | 1.4
O=C1OC[C@@H]2CCCN2C(=O)[C@@H](CC(=O)N(CCO)Cc2ccccc2)C/C=C\C[C@@H]1Cc1ccc(F)cc1 | -19.3% | / | 11.9% | / | / | /
Cc1[nH]nc(Nc2ccc(Br)cc2)c1[N+](=O)[O-] | 19.5% | / | -22.7% | / | 56.4* | 112.4*
CSc1ccccc1NC(=O)c1cnccn1 | 19.3% | 6.2% | 19.5% | -1.7% | 21.0* | 21.5
Cc1c(C(=O)NC(C)c2ccncc2)oc2ccccc12 (stereo unspecified) | -12.6% | 9.4% | -4.9% | 0.5% | 1.7 | -1.4
Cc1cccc(Cc2nnc(CCC(=O)N(C)C3CCOC3)o2)c1 (stereo unspecified) | 16.6% | ? | 7.3% | 2.0%[46.1 µM] | 27.0* | 71.1*
Cc1[nH]nc(Nc2ccc(C(C)C)cc2)c1[N+](=O)[O-] | 13.4% | ? | -25.4% | ? | 57.4* | 54.5*
CC(C)(C)NC(=O)c1oc2ccccc2c1NC(=O)c1ccccc1F | -6.8% | / | / | ? | / | /
CC(=O)N[C@@H](CSC(=O)[C@]1([C@@H](O)C(C)C)NC(=O)[C@H](C)[C@@H]1O)C(=O)O | / | / | / | / | 84.7* | +
COc1ccccc1/C=C/C1(C(=O)NC2CCCC2)CC(=O)N1c1ccc(F)cc1 (stereo unspecified) | ? | 5.8µM* | ? | 14.6µM* | 1.6 | 14.1
CCC(=O)N1CCN(c2ccc(NC(=O)c3ccc4c(c3)OCCO4)cc2)CC1 | -17.1% | 11.7%[46.1 µM] | -18.0% | ? | 19.2* | 35.6
Cc1c(C(=O)Nc2ccccn2)oc2c(Cl)cccc12 | 26.3% | ? | ? | 6.6%[46.1 µM] | / | /
SMILES | FMDV inh | Marburg entry inh | HCV inh | Lassa entry inh | CHX counter | Shiga inhibitor
Cc1cccc(OCc2nc3ccccc3c(=O)n2N)c1 | 28.8% | ? | -13.0% | ? | 47.1* | 72.1
CCCCOC(=O)CCc1nc2ccccc2[nH]1 | -8.0% | -2.3% | -6.5% | 4.7% | 1.8 | 9.7
Cc1nc(SCC(=O)NCc2ccco2)c2c(C)c(C)sc2n1 | -2.0% | 14.6µM* | ? | ? | 8.1 | -6.2
CCCc1cc2c(=O)n(NC(=O)c3nn(C)cc3[N+](=O)[O-])c(C)nc2s1 | -9.6% | 9.6% | 13.0% | 6.5% | -2.2 | -2.5
Cc1ccc2nc(-c3ccccc3)c(Cc3ccccn3)n2c1 | 0.4% | / | / | / | / | /
N#Cc1ncc(N=Cc2ccc(N(CCCl)CCCl)cc2)s1 | -26.6% | 0.794µM* | ? | 0.708µM* | / | /
CN1CCN(c2ccc(NC(=O)c3ccc4c(c3)OCCO4)cc2)CC1 | 14.8% | ? | 7.6% | -0.7% | 36.1* | 81.0*
CCCNC(=O)COC(=O)c1ccc(S(=O)(=O)N2CCCCCC2)cc1 | 8.4% | 12.9% | 19.1% | -7.5% | -6.2 | -12.5
CN(C)C(CNC(=O)CCc1nc2sc3c(c2c(=O)[nH]1)CCCC3)c1ccccc1 (stereo unspecified) | -22.1% | 10µM* | ? | -0.5% | / | /
CCN(CC)C(=O)[C@H]1C[C@H](CC(=O)NCCCN(C)C)C(=O)N2CCc3c([nH]c4cc(-c5ccco5)ccc34)[C@]12C | -6.1% | / | ? | / | / | /
O=C(/C=C/c1cccc(Oc2ccccc2)c1)N1CCOCC1 | 76.2% | / | -1.6% | / | 33.8* | 86.3*
CC(C)CCNC(=O)Cn1c2c(c(-c3ccccc3Cl)cc1=O)CCC2 | -21.5% | / | -23.6% | / | 10.0 | 31.6
CCOC(=O)CC1=NN(c2ccccc2)C(=O)C1=c1sc(=C2SC(C)=C(C)N2CC)c(=O)n1CC | -12.0% | -22.2%[46.1 µM] | 24.0% | 18.2% | / | /
CCN(CC)C(=O)c1ccc(CS(=O)(=O)Cc2ccccc2)cc1 | -19.8% | / | -0.3% | / | 1.4 | -5.4
Cc1c(C(=O)Nc2ccc(N3CCOCC3)cc2)oc2ccccc12 | 26.8% | ? | -27.7% | 17.1% | 39.6* | 96.6*
CCc1ccccc1NC(=O)c1cnccn1 | -12.9% | -0.8% | -4.5% | 8.5% | -1.5 | 1.1
O=C(NC1CCCC1)c1ccc(COc2ccccc2Br)o1 | -25.5% | / | 12.6µM* | / | 16.0 | 11.1
O=C(Nc1ccccc1-c1ccccc1)NC1CCN(CC(=O)N2CCOCC2)CC1 | 7.1% | -5.2% | 0.1% | -0.3% | 1.2 | -4.4
CC(C)(C)NC(=O)C(c1ccccc1)N(C(=O)C1CSC(=O)C1)c1ccccc1 (stereo unspecified) | 24.9% | -3.7% | 5.8% | 22.8% | 1.2 | -8.0
COc1ccc(-c2csc(NC(=O)c3ccccc3F)c2C(=O)O)cc1 | 11.0% | / | 8.2% | / | 35.7* | 59.4*
COc1cc(/C=C(/C)[N+](=O)[O-])ccc1OCc1ccccc1Cl | 22.4µM* | 6.51µM* | ? | ? | -6.5 | 28.1
CC(C)(C)c1cc(C(=O)NCc2ccccc2)ccn1 | ? | -18.3% | ? | -22.6% | 2.0 | -2.8
O=C(C1CC(=O)N(C2CCCC2)C1)N1CCN(c2cccc(Cl)c2)CC1 (stereo unspecified) | ? | ? | ? | -2.5% | -3.7 | -7.4
CC(C)=CCC/C(C)=C/CNC(=O)C[C@H]1C[C@H](C(=O)N(C(C)C)C(C)C)[C@@]2(C)c3[nH]c4cc(CCC(=O)N(C)C)ccc4c3CCN2C1=O | ? | / | 10µM* | / | / | /
O=C(Nc1ccc(-n2cccc2)cc1)C1CC1 | 27.6% | -9.3%[46.1 µM] | -2.6% | 2.0% | 22.7* | 16.8
COc1ccc(CCNC(=O)/C=C/c2ccc3ccccc3n2)cc1OC | 28.2µM* | ? | ? | / | 13.6* | 45.0
COc1ccccc1OCc1ccc(C(=O)N2CCN(C(=O)c3ccco3)CC2)cc1 | ? | -3.1% | 1.2% | -6.4% | -5.8 | -8.5
CCN(CC)c1nc(-c2ccccc2)ncc1S(=O)(=O)c1ccc(C)cc1 | -8.6% | / | 7.08µM* | / | -1.9 | 1.9
